Records with an inconclusive call do not appear. Activity calls are given as the source filed them. Calls come from the whole dose curve; as a rule, active = well fitted curve in the direction sought with a large enough effect; inconclusive = small, poorly fitted or top-dose-only effect, or another doubt; inactive = no such curve, though single readings can be large; an effect the other way counts as inactive or inconclusive.
Legend:
[1] = test system: NIH3T3; experiment: Cytotoxic Profiling of Annotated Libraries Using Quantitative High-Throughput Screening (AID 1296008); details: Five cell lines viability, CellTiter-Glo ATP luminescence, 48-72 h; max response: stronger effect = lower value; note: nearly all actives have a fitted effect of over 60% in size
Outline: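 Compounds were pin-transferred onto cells and incubated 48 or 72 hr at 37 degree Celsius, 95% humidity. CellTiter-Glo was added, plates sat 10 min at room temperature, then ATP-coupled luminescence was imaged as the viability read-out.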

[2] = test system: HACAT; experiment: qHTS assay to identify novel small-molecules to repurpose for Merkel cell carcinoma treatment (AID 1296009); details: MCC and control cell lines, CellTiter-Glo viability, 72 h; at 44.8 µM (top of the series) unless noted; note: nearly all actives have a fitted effect of over 60% in size
Outline: (§1)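 qHTS format: cells treated with library compounds in DMSO across 8 (NPC) or 11 (MIPE) concentrations. Readout after 72 hr at 37 degree celsius was CellTiter-Glo luminescence.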

[3] = test system: MCC-13; experiment: as above; details: MCC and control cell lines, CellTiter-Glo viability, 72 h; series mostly up to 46 µM
Outline: as §1

[4] = test system: MCC-26; experiment: as above; details: MCC and control cell lines, CellTiter-Glo viability, 72 h; series mostly up to 46 µM
Outline: as §1

[5] = test system: MKL-1; experiment: as above; details: MCC and control cell lines, CellTiter-Glo viability, 72 h; series mostly up to 46 µM
Outline: as §1

[6] = test system: MKL-2; experiment: as above; details: MCC and control cell lines, CellTiter-Glo viability, 72 h; series mostly up to 46 µM
Outline: as §1

[7] = test system: NIH3T3; experiment: as above; details: MCC and control cell lines, CellTiter-Glo viability, 72 h; at 44.8 µM (top of the series) unless noted
Outline: as §1

[8] = test system: UISO; experiment: as above; details: MCC and control cell lines, CellTiter-Glo viability, 72 h; series mostly up to 46 µM
Outline: as §1

[9] = test system: WaGa; experiment: as above; details: MCC and control cell lines, CellTiter-Glo viability, 72 h; series mostly up to 46 µM
Outline: as §1

[10] = test system: C33A; experiment: Primary qHTS to identify gynecologic anti-cancer compounds using libraries of approved drugs and bioactive compounds (AID 1345084); details: Gynecologic cancer cell panel viability, ATPlite luminescence, 48 h; series mostly up to 57.5 µM; note: nearly all actives have a fitted effect of over 55% in size
Outline: (§2)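 Five-point cytotoxicity, 48 h drug exposure at 37 C, 5% CO2, on cells seeded 16 h beforehand. ATP content read by ATPlite luminescence.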

[11] = test system: CAOV3; experiment: as above; details: Gynecologic cancer cell panel viability, ATPlite luminescence, 48 h; series mostly up to 57.5 µM
Outline: as §2

[12] = test system: CASKI; experiment: as above; details: Gynecologic cancer cell panel viability, ATPlite luminescence, 48 h; series mostly up to 57.5 µM
Outline: as §2

[13] = test system: Es-2; experiment: as above; details: Gynecologic cancer cell panel viability, ATPlite luminescence, 48 h; series mostly up to 57.5 µM
Outline: as §2

[14] = test system: HeLa; experiment: as above; details: Gynecologic cancer cell panel viability, ATPlite luminescence, 48 h; series mostly up to 57.5 µM
Outline: as §2

[15] = test system: Hek293T; experiment: as above; details: Gynecologic cancer cell panel viability, ATPlite luminescence, 48 h, control line for the selectivity index; series mostly up to 57.5 µM
Outline: as §2

[16] = test system: JEG-3; experiment: as above; details: Gynecologic cancer cell panel viability, ATPlite luminescence, 48 h; series mostly up to 57.5 µM
Outline: as §2

[17] = test system: OV90; experiment: as above; details: Gynecologic cancer cell panel viability, ATPlite luminescence, 48 h; series mostly up to 57.5 µM
Outline: as §2

[18] = test system: PA-1; experiment: as above; details: Gynecologic cancer cell panel viability, ATPlite luminescence, 48 h; series mostly up to 57.5 µM
Outline: as §2

[19] = test system: SKOV3; experiment: as above; details: Gynecologic cancer cell panel viability, ATPlite luminescence, 48 h; series mostly up to 57.5 µM
Outline: as §2

[20] = test system: HEK293T; experiment: qHTS assay to identify novel small-molecules to repurpose for Merkel cell carcinoma treatment (AID 1296009); details: MCC and control cell lines, CellTiter-Glo viability, 72 h; at 44.8 µM (top of the series) unless noted; note: nearly all actives have a fitted effect of over 60% in size
Outline: as §1
% is set by controls: 0 for no effect and ±100 for the full control effect.

O=C(OCC(COC(=O)c1cccnc1)(COC(=O)c1cccnc1)COC(=O)c1cccnc1)c1cccnc1
inactive: outcome [1] | outcome [2] | Potency [3] | Potency [4] | Potency [5] | Potency [6] | outcome [7] | Potency [8] | Potency [9] | Potency [10] | Potency [11] | Potency [12] | Potency [13] | Potency [14] | Potency [15] | Potency [16] | Potency [17] | Potency [18] | Potency [19]

CCN(CC)CC(=O)OCC(=O)[C@@]1(O)CC[C@H]2[C@@H]3CCC4=CC(=O)CC[C@]4(C)[C@H]3[C@@H](O)C[C@@]21C
inactive: outcome [1] | outcome [2] | Potency [3] | Potency [4] | Potency [5] | Potency [6] | outcome [7] | Potency [8] | Potency [9] | Potency [10] | Potency [11] | Potency [12] | Potency [13] | Potency [14] | Potency [15] | Potency [16] | Potency [17] | Potency [18] | Potency [19]

CO/N=C(\C(=O)O)c1csc(NC(=O)CCl)n1
inactive: outcome [1] | outcome [2] | Potency [3] | Potency [4] | Potency [5] | Potency [6] | outcome [7] | Potency [8] | Potency [9] | Potency [10] | Potency [11] | Potency [12] | Potency [13] | Potency [14] | Potency [15] | Potency [16] | Potency [17] | Potency [18] | Potency [19]

Cc1cccc(C)c1NC(=O)c1ccc(N)cc1
inactive: outcome [1] | outcome [2] | Potency [3] | Potency [4] | Potency [5] | Potency [6] | outcome [7] | Potency [8] | Potency [9] | Potency [10] | Potency [11] | Potency [12] | Potency [13] | Potency [14] | Potency [15] | Potency [16] | Potency [17] | Potency [18] | Potency [19]

CCCCCOc1ccc(C2SC(=O)NC2=O)cc1OCC (stereo not drawn)
inactive: outcome [1] | outcome [2] | Potency [3] | Potency [4] | Potency [5] | Potency [6] | outcome [7] | Potency [8] | Potency [9] | Potency [10] | Potency [11] | Potency [12] | Potency [13] | Potency [14] | Potency [15] | Potency [16] | Potency [17] | Potency [18]

CC(=O)O[C@@H]1CC2C3CCc4cc(OC(=O)c5ccccc5)ccc4C3CCC2(C)[C@H]1OC(C)=O (stereo partly drawn)
inactive: max response [1] 3.57% | outcome [2] | outcome [20] | Potency [3] | Potency [4] | Potency [5] | Potency [6] | Potency [8] | Potency [9] | Potency [10] | Potency [11] | Potency [12] | Potency [13] | Potency [14] | Potency [15] | Potency [16] | Potency [17] | Potency [18] | Potency [19]

CN(C)CCN(Cc1ccsc1)c1ccccn1
inactive: outcome [1] | outcome [2] | Potency [3] | Potency [4] | Potency [5] | Potency [6] | outcome [7] | Potency [8] | Potency [9] | Potency [10] | Potency [11] | Potency [12] | Potency [13] | Potency [14] | Potency [15] | Potency [16] | Potency [17] | Potency [18] | Potency [19]

Cc1ccc(-c2ccccc2C#N)cc1
inactive: max response [1] 3.01% | outcome [2] | outcome [20] | Potency [3] | Potency [4] | Potency [5] | Potency [6] | Potency [8] | Potency [9] | Potency [10] | Potency [11] | Potency [12] | Potency [13] | Potency [14] | Potency [15] | Potency [16] | Potency [17] | Potency [18] | Potency [19]

N#CC1(c2ccc(F)cc2)CCC(=O)CC1
inactive: outcome [1] | outcome [2] | Potency [3] | Potency [4] | Potency [5] | Potency [6] | outcome [7] | Potency [8] | Potency [9] | Potency [10] | Potency [11] | Potency [12] | Potency [13] | Potency [14] | Potency [15] | Potency [16] | Potency [17] | Potency [18] | Potency [19]

O=C1CC2(CCCC2)CC(=O)N1
inactive: outcome [1] | outcome [2] | Potency [3] | Potency [4] | Potency [5] | Potency [6] | outcome [7] | Potency [8] | Potency [9] | Potency [10] | Potency [11] | Potency [12] | Potency [13] | Potency [14] | Potency [15] | Potency [16] | Potency [17] | Potency [18] | Potency [19]

CCOC(=O)NNc1ccc(N(CC)CC(C)O)nn1 (stereo not drawn)
inactive: max response [1] 4.97% | outcome [2] | outcome [20] | Potency [3] | Potency [4] | Potency [5] | Potency [8] | Potency [9] | Potency [10] | Potency [11] | Potency [12] | Potency [13] | Potency [14] | Potency [15] | Potency [16] | Potency [17] | Potency [18] | Potency [19]

O=C(O)CCCC[P+](c1ccccc1)(c1ccccc1)c1ccccc1
inactive: max response [1] 3.89% | outcome [2] | outcome [20] | Potency [3] | Potency [4] | Potency [5] | Potency [6] | Potency [8] | Potency [9] | Potency [10] | Potency [11] | Potency [12] | Potency [13] | Potency [14] | Potency [15] | Potency [16] | Potency [17] | Potency [18] | Potency [19]

Cc1coc2ccccc2c1=O
inactive: outcome [1] | outcome [2] | Potency [3] | Potency [4] | Potency [5] | Potency [6] | outcome [7] | Potency [8] | Potency [9] | Potency [10] | Potency [11] | Potency [12] | Potency [13] | Potency [14] | Potency [15] | Potency [16] | Potency [17] | Potency [18] | Potency [19]

CC(=O)Nc1ccc(S(=O)(=O)Nc2cc(C)on2)cc1
inactive: outcome [1] | outcome [2] | Potency [3] | Potency [4] | Potency [5] | Potency [6] | outcome [7] | Potency [8] | Potency [9] | Potency [10] | Potency [11] | Potency [12] | Potency [13] | Potency [14] | Potency [15] | Potency [16] | Potency [17] | Potency [18]

Reference: PubChem BioAssay (NCATS)
